Data reported in the supplement of paper PMC12636033.
± gives the standard deviation of the averaged measurements. Whole data set: some 33,000 sequences, median “E-score (rank enrichment, -0.5 to 0.5)” near -0.0028, cut for the highest 2% near 0.23. Shown is part of a subset that was picked to be rich in the highest values.

Test system: 2Sb-muMax20 (muMax20 with two 1,3-bis(methyl)benzene Cys staples, A13C/A17C and Q88C/A92C, C-terminal Lys)
Test: PBM 8-mer E-score (E-score (rank enrichment, -0.5 to 0.5)); higher = stronger preferential binding
Description: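 Protein binding microarray (universal PBM chip covering all 10-mers in fixed probe flanks) with chemically synthesized human Max(13-93) bHLH-LZ analogs (not full-length Max) bearing noncanonical residues (hArg, Tha, Aib, Nle at 65) and aromatic Cys staples. Read-out per 8-mer (and its reverse complement): E-score (rank-based enrichment, -0.5 to 0.5) and Z-score of median probe intensity.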

Sequence	PBM 8-mer E-score
CACCTCTG	-0.0833 ± 0.03
ATAACACG	0.137 ± 0.063
AAATCACA	0.199 ± 0.0051
CCTCTAAC	-0.122 ± 0.012
ATCCAAGG	-0.161 ± 0.034
GCGCCCCA	0.0563 ± 0.082
ACTTATGC	-0.0277 ± 0.024
ATCGCGAA	0.0277 ± 0.02
AGTACCCC	0.129 ± 0.038
AGTCTCTG	-0.178 ± 0.037
TACTTTCA	0.0779 ± 0.057
CGAACAAG	-0.08043 ± 0.00071
ATCGGGTG	-0.0686 ± 0.0025
CGCCCTCC	0.0189 ± 0.097
ATAAACGA	0.233 ± 0.029
ATTTACGA	0.13 ± 0.011
CACAACAA	0.212 ± 0.0096
ATGCATTA	0.311 ± 0.01
CCCTTGAG	0.00432 ± 0.0094
AGTTAATA	0.184 ± 0.015
AGTTATCC	0.119 ± 0.035
ATGGGGAA	0.296 ± 0.074

Sequence	PBM 8-mer E-score
GCACACAA	0.233 ± 0.012
CTCGCGAC	0.107 ± 0.013
AGGGCGGA	-0.228 ± 0.016
CTAATCAC	0.14 ± 0.0037
CTTGGCGC	-0.0178 ± 0.027
CCGATTGA	-0.00849 ± 0.0099
ATTCTGCG	-0.00613 ± 0.071
CGCCTCAA	0.0117 ± 0.0089
AGTATTAT	-0.0141 ± 0.036
AGTACGTG	0.0987 ± 0.039
AAAGCGGA	0.0459 ± 0.0043
TGCTAGCA	0.245 ± 0.069
CTATCAAG	0.0675 ± 0.11
ATCAATTC	0.0558 ± 0.082
AGTGGGAA	0.105 ± 0.12
ATGGCGCG	0.0718 ± 0.02
AGAAATAG	0.232 ± 0.034
TATAATCA	0.263 ± 0.0093
GGGAATCA	-0.0266 ± 0.031
GAAGTTGC	-0.202 ± 0.021
ATTGTACC	0.178 ± 0.035
TACAATAA	0.331 ± 0.05

Sequence	PBM 8-mer E-score
CCCGTCGA	-0.109 ± 0.064
GACAACAC	-0.0706 ± 0.0054
ACAGGACA	-0.0877 ± 0.075
AATTGAAT	0.229 ± 0.021
CCACGGTA	-0.185 ± 0.042
CTTCCCGC	0.0401 ± 0.037
AAAGTTTC	-0.0128 ± 0.036
GCCACCCC	0.0125 ± 0.1
CTATGGTC	-0.0714 ± 0.011
ATTCTGAA	0.0149 ± 0.024
GTTTTGCA	0.0867 ± 0.05
ACCACCCC	0.165 ± 0.0053
ACGTGTTG	0.258 ± 0.013
AAGTTAAC	0.233 ± 0.052
ATACGTAC	0.16 ± 0.0041
CGGCGGGA	-0.205 ± 0.01
TACAAATA	0.166 ± 0.013
CTCCCACA	0.119 ± 0.064
CTAAGTGA	-0.204 ± 0.046
AATGCAAC	0.0741 ± 0.045
ATGGGGTA	0.249 ± 0.034
ATCAGCCA	-0.0692 ± 0.065

Sequence	PBM 8-mer E-score
CTGGCGCA	-0.166 ± 0.074
TATGATAA	0.0883 ± 0.068
ACGTGTAC	0.147 ± 0.019
CTCCCCAG	0.162 ± 0.085
GATGGCAC	0.03519 ± 8.5e-05
ATATTTCC	-0.00852 ± 0.065
ATCACGTC	0.0586 ± 0.042
CCCTGAGC	0.0168 ± 0.058
CATCAATA	0.0338 ± 0.066
TAGACGAA	-0.053 ± 0.022
CTAAGGGC	-0.156 ± 0.055
AAGACCTA	0.0674 ± 0.017
AAGATGCA	0.262 ± 0.023
CTACTTTA	-0.0218 ± 0.0086
ATTGGGTA	0.161 ± 0.015
CTCCTTGC	-0.0809 ± 0.064
ATTACCCC	0.226 ± 0.0063
ATTATAAC	0.306 ± 0.0034
AAATACAC	0.145 ± 0.033
GTCTTCTA	0.00543 ± 0.00074
